From PubChem BioAssay (NCI)
Compounds without any hit were thinned out: in the full panel of roughly 83,000, 20% have a hit.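 Plates (96-well) were seeded with cells, treated with compound at one concentration, and incubated for 48 hours before percent growth was determined.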 Unmarked numbers belong to inactive results. Activity calls are given as the source filed them. Rule for the calls: active = growth percent below 10; inactive = the rest.

Experiments:
Experiment in all cases: NCI-60 one-dose screen, 48 h (100 = growth as untreated, 0 = no growth, -100 = all killed)
HT29 colon = conditions: 10 µM unless noted
SNB-75 CNS = conditions: 10 µM unless noted
SNB-19 CNS = conditions: 10 µM unless noted
U251 CNS = conditions: 10 µM unless noted
SK-MEL-5 melanoma = conditions: 10 µM unless noted
UACC-62 melanoma = conditions: 10 µM unless noted
LOX IMVI melanoma = conditions: 10 µM unless noted
SK-MEL-28 melanoma = conditions: 10 µM
SK-MEL-2 melanoma = conditions: 10 µM unless noted
PC-3 prostate = conditions: 10 µM unless noted

SMILES	growth (HT29 colon)	growth (SNB-75 CNS)	growth (SNB-19 CNS)	growth (U251 CNS)	growth (SK-MEL-5 melanoma)	growth (UACC-62 melanoma)	growth (LOX IMVI melanoma)	growth (SK-MEL-28 melanoma)	growth (SK-MEL-2 melanoma)	growth (PC-3 prostate)
CCC1=C[C@@H]2CN(C1)Cc1c([nH]c3ccccc13)[C@@](C(=O)OC)(c1cc3c(cc1OC)N(C)[C@H]1[C@@](O)(C(=O)OC)[C@H](OC(C)=O)[C@]4(CC)[C@@H]5C[C@@H]5CN5CC[C@]31[C@@H]54)C2	-23.3% (active)	3.05% (active)	55.7%	7.9% (active)	-79.9% (active)	12.6%	3.68% (active)	14.4%	10.4%	–
Cc1cccc(NC(=O)c2sc3nc4c(cc3c2N)CCCC4)c1C	2.81% (active)	10.8%	26.2%	15.1%	–	38.7%	42.3%	–	49.1%	21.2%
Nc1cccc(Nc2cc(S(=O)(=O)O)c(N)c3c2C(=O)c2ccccc2C3=O)c1	96.3%	82.2%	101%	95.5%	–	106%	85%	–	100%	100%
COc1cc([C@@H]2NC(=O)NC(C)=C2C(=O)Nc2nc(-c3ccc(Cl)cc3)cs2)ccc1O	108%	87.3%	113%	97.9%	–	91.6%	94.2%	110%	105%	88.9%
O=C1/C(=C\c2ccc[nH]2)c2ccccc2N1c1ccccc1	105%	84.7%	92.2%	99.3%	90.5%	77%	96.4%	96.7%	106%	–
COc1ccc(C(=O)Nc2ccc3nc(N4CCCCC4)cc(C)c3c2)cc1OC	20.8%	102%	109%	69.3%	–	98.5%	–	94.5%	119%	45.1%
CCOC(=O)c1c2c(n3cccc(Cl)c13)C(=O)c1ncccc1C2=O	69.3%	78.2%	45.9%	36%	–	55.9%	27.3%	87.5%	103%	53%
CCOc1cccc(/C=N\Nc2nc(=O)cc(C(=O)OC)s2)c1O	76.1%	77.8%	75.9%	57.6%	–	63%	61.7%	87.2%	99.6%	72.8%
Cc1cc(OC(=O)c2ccc([N+](=O)[O-])cc2)nc2[nH]c(=O)sc12	105%	90.6%	98.6%	97.1%	100%	102%	98.8%	109%	104%	–
COC(=O)c1ccc(NC(=O)CSc2nc3ccccc3c(=O)n2-c2ccccc2)cc1	108%	92.1%	99.3%	102%	94%	96.3%	98.4%	113%	105%	–
O=C1Nc2ccccc2/C1=C/c1cccs1	110%	103%	83.2%	83.2%	–	85.9%	93%	–	110%	92.3%
CCCCOCc1cc(CN2CCN(C)CC2)c(O)c2ncccc12	96%	68.2%	48.6%	27.8%	50.6%	53%	35.9%	74.7%	97.7%	–
O=c1oc2ccc(Cl)cc2c(=O)n1-c1cc(C(F)(F)F)cc(C(F)(F)F)c1	1.92% (active)	-36.2% (active)	13.5%	-15.2% (active)	–	-34.7% (active)	-15.5% (active)	-18.9% (active)	-34.2% (active)	11.9%
O=C(Nc1ccc(F)cc1F)c1cc(Cl)ccc1O	31.4%	-8.57% (active)	16.2%	3.34% (active)	–	7.39% (active)	14.5%	–	-25.6% (active)	6.06% (active)
COc1cc2c(cc1OC)C(=O)C(CC1CCN(C(=O)Nc3ccc(C)cc3)CC1)C2 (stereo not given)	107%	88.4%	95.2%	106%	–	79.9%	96.9%	99.1%	97.9%	88.6%
CCn1c(Cc2ccccc2Nc2c(Cl)cccc2Cl)nnc1SCC(=O)NN1C(=O)/C(=C/c2cccc(OC)c2OC)SC1=S	113%	87.3%	91.2%	90.1%	97.1%	96.6%	92%	104%	96.7%	–
O=C(Nc1ncc(Cc2cccc(C(F)(F)F)c2)s1)C1COc2ccccc2O1 (stereo not given)	84.9%	83.3%	89.9%	83.8%	89.8%	65.3%	94.8%	87.5%	–	–
CCOC(=O)c1sc(-c2ccc(OS(=O)(=O)c3cccs3)c(C=O)c2)nc1C	1.93% (active)	4.62% (active)	5.38% (active)	2.52% (active)	-88.9% (active)	2.43% (active)	-48.2% (active)	27.4%	28.6%	–
CCCC(c1nnnn1C1CCCCC1)N1CCN(C(=O)c2ccco2)CC1 (stereo not given)	27.2%	76.7%	84.5%	50.2%	–	55.7%	–	65.6%	65.1%	54.2%
C[n+]1c2ccccc2nc2ccc(NCCO)cc21	8.37% (active)	98.8%	78.3%	80.5%	–	84.1%	90.6%	110%	102%	50.7%
O=C(CSc1ncccc1C(=O)O)Nc1ccc(Oc2ccccc2)cc1	115%	88.3%	106%	–	–	116%	92.1%	105%	–	99.8%
CN(C)/C=C1\SC(=Nc2ccc(Cl)cc2)NC1=O	110%	96.4%	102%	99.7%	97%	95.2%	101%	101%	104%	–
Fc1cccc(COc2ccc(Nc3ncnc4onc(-c5ccccc5)c34)cc2)c1	3.86% (active)	-34.9% (active)	21%	22.5%	19.2%	23.5%	23.1%	55.2%	35.9%	–
CNCCNc1nc2ccccc2c2c(=O)c3cc(F)ccc3sc12	-30.9% (active)	47.4%	69.1%	-53.3% (active)	88.1%	22.3%	17.7%	84.6%	85.2%	–
COC(=O)C1(C)COP(=O)(Nc2ccc(OC)cc2)OC1 (stereo not given)	101%	92.1%	103%	104%	105%	108%	96.3%	–	96.4%	–
Cc1ccc(Cc2cnc(NC(=O)CN3C(=O)/C(=C\c4ccccc4)SC3=S)s2)cc1	114%	94.4%	99.7%	94.8%	102%	98.4%	98.6%	106%	106%	–
COc1ccc(-c2nc(-c3ccccc3)c(-c3ccccc3)[nH]2)cc1OC1CCCCC1	99.1%	78.7%	85.8%	90.3%	93.6%	76.7%	83.4%	96.4%	95.1%	–
COc1ccc(/C=C2\SC(=Nc3ccccc3)NC2=O)cc1	-89.2% (active)	-97.9% (active)	-50% (active)	-90.1% (active)	-97.2% (active)	-91% (active)	-82.9% (active)	-100% (active)	-84.8% (active)	–
CCOC(=O)c1ccc(N=Cc2sc(=O)[nH]c2O)cc1	104%	84.9%	91.9%	97.3%	99.8%	91.2%	93.6%	105%	94.5%	–
CCCCN1CCN(c2ccc3nc(-c4ccc5nc(-c6ccc(OC)c(OC)c6)[nH]c5c4)[nH]c3c2)CC1	5.94% (active)	6.59% (active)	0.577% (active)	-45.3% (active)	-34.4% (active)	-58.5% (active)	-81.4% (active)	-71.2% (active)	-51.2% (active)	–
